Results filed as inconclusive are left out. Where a call stands in place of a potency, no number is given. More than one record can exist for a structure, and the calls need not agree. Calls of active or inactive are those of the source. Unless noted, calls follow the shape of the dose curve; as a rule, active = well fitted curve in the direction sought with a large enough effect in the repeat runs; inconclusive = weak or mixed curves; inactive = no such curve, though single readings can be large; an effect the other way counts as inactive or inconclusive. Residues, ends and D or L forms follow the SMILES beside them.
Experiments:
[1] = qHTS assay to identify small molecule agonists of the sonic hedgehog signaling (Shh) pathway (AID 1259368; calls by dose curve;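 also: NIH/3T3-derived 3T3Gli1-Luc cells carrying a stable Gli1-driven firefly luciferase reporter; series mostly up to about 92 µM; nearly all actives have a fitted effect of over 15% in size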)
Outline: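 Stable NIH/3T3 Gli1-Luc reporter clone; 24 hr cpd exposure after a 4 hr settling period; luminescence endpoint.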

[2] = qHTS assay to identify small molecule antagonists of the sonic hedgehog signaling (Shh) pathway (AID 1259369; calls by dose curve; also: nearly all actives have a fitted effect of over 45% in size; also: potency is read from the fitted curve at half-maximal effect)
Outline: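 Gli1 transcriptional reporter (firefly Luc) in NIH/3T3 background, conditioned-medium activated. 24hr exposure, luminescence endpoint.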

[3] = qHTS assay to identify small molecule agonists of the androgen receptor (AR) signaling pathway in the presence of an antagonist - cell viability counter screen (AID 1259379);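 also: MDA-kb2 human breast cancer cells carrying an MMTV luciferase reporter; series mostly up to about 92 µM; nearly all actives have a fitted effect of over 25% in size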
Outline: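 Counter screen for cell viability run in parallel with the AR agonist-mode luciferase assay. MDA-kb2 cells were co-treated with nilutamide (3.0uM final) and compounds, then incubated 16 hr at 37C, and CellTiter-Fluor fluorescence was measured.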

[4] = qHTS assay to identify small molecule agonists of the estrogen receptor beta (ER-beta) signaling pathway - cell viability counter screen (AID 1259380); also: nearly all actives have a fitted effect of over 30% in size; also: potency is read from the fitted curve at half-maximal effect
Outline: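 In this qHTS counter screen, HEK293T cells carrying an ER-beta/UAS beta-lactamase reporter, grown in 2% charcoal-stripped FBS, received compound for 16 hr; ATP-based CellTiter-Glo luminescence was then read after 30 min at room temperature.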

[5] = qHTS assay to identify small molecule antagonists of the estrogen receptor beta (ER-beta) signaling pathway - cell viability counter screen (AID 1259382); also: series mostly up to about 92 µM; nearly all actives have a fitted effect of over 55% in size
Outline: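 HEK293T ER-beta-UAS-bla, 2% charcoal-stripped FBS; compounds + 1nM E2 16 hr 37C; CellTiter-Glo luminescence, 30 min RT.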

[6] = target: Estrogen receptor (Homo sapiens) (UniProt P03372); assay: qHTS assay to identify small molecule agonists of the estrogen receptor alpha (ER-alpha) signaling pathway in the presence of an antagonist (AID 1259383; calls by dose curve; also: top concentration of the series differs between compounds; nearly all actives have a fitted effect of over 15% in size)
Chain of Estrogen receptor (Homo sapiens) (P03372 whole entry, looked up): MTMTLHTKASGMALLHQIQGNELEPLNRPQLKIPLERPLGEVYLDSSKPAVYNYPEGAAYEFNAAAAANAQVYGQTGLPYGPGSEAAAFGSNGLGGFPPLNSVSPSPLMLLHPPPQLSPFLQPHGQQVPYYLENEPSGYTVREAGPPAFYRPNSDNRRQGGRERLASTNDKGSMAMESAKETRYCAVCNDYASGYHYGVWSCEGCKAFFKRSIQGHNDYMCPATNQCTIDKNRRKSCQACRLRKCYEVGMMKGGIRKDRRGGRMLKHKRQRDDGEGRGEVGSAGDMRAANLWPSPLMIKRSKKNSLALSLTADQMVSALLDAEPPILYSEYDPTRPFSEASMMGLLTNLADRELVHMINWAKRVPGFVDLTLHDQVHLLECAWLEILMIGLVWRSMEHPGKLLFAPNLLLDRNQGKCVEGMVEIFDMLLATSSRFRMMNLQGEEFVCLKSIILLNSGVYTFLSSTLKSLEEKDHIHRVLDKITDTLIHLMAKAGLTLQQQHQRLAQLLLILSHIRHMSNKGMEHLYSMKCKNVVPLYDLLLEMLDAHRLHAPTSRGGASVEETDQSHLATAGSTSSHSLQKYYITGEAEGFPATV
Outline: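 ER-alpha agonism measured under antagonist challenge: 10.0nM ICI-182,780 (final) plus compound, 15 concentrations, 22hr, VM7Luc4E2 ERE-luciferase cells. Read by luminescence.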

[7] = qHTS assay to identify small molecule agonists or antagonists of the thyroid stimulating hormone receptor (TSHR) signaling pathway - wild type cell line counter screen (AID 1259384; calls by dose curve)
Outline: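 Counter screen in untransfected Hek293: compounds (15-point titration, triplicate) plus phosphodiesterase inhibitor Ro20-1724 added after 18 h plating; 30 min RT. Intracellular cAMP via competitive d2/cryptate immunoassay, 1 h incubation.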

[8] = target: Thyrotropin receptor (Homo sapiens) (UniProt P16473); assay: qHTS assay to identify small molecule antagonists of the thyroid stimulating hormone receptor (TSHR) signaling pathway (AID 1259385; calls by dose curve; also: nearly all actives have a fitted effect of over 20% in size)
Chain of Thyrotropin receptor (Homo sapiens) (P16473 whole entry, looked up): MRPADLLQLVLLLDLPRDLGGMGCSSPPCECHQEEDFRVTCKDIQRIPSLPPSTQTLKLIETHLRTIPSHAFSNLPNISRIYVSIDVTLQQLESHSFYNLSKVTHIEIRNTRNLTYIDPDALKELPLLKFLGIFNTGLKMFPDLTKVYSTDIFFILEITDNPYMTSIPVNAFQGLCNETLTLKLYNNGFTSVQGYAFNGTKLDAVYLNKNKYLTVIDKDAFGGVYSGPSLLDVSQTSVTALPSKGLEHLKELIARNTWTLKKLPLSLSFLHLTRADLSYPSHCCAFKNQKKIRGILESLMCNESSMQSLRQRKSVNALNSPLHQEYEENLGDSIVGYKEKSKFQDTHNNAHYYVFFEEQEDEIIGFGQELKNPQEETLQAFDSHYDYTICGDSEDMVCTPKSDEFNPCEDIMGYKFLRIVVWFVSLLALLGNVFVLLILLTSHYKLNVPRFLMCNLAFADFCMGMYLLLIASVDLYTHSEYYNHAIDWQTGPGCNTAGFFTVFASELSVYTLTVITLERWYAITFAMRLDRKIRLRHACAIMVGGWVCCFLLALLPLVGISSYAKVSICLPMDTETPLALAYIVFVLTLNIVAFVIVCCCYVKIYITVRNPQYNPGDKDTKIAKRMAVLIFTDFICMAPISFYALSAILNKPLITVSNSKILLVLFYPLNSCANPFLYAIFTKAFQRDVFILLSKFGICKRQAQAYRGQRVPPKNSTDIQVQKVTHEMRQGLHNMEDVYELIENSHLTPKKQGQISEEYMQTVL
Outline: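 Antagonist mode: compound-treated TSHR-expressing HEK293 cells were stimulated with 1.5 ng/mL TSH (final) in presence of Ro20-1724 for 30 min at RT. HTRF cAMP detection after 1 h; each compound tested at 15 concentrations, triplicate.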

[9] = qHTS assay to identify small molecule agonists of the estrogen receptor alpha (ER-alpha) signaling pathway in the presence of an antagonist - cell viability counter screen (AID 1259386);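 also: series mostly up to about 92 µM; cells exposed to compounds for 22 h at 37 °C before the viability read; nearly all actives have a fitted effect of over 30% in size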
Outline: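 Steps: 5-day stripped-FBS culture; seed and incubate 24hr; add ICI-182,780 (10.0nM final); pin 15-point compound titration; incubate 22hr at 37C; add CellTiter-Fluor at 21hr; read fluorescence.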

[10] = target: Progesterone receptor (Homo sapiens) (UniProt P06401); assay: qHTS assay to identify small molecule agonists of the progesterone receptor (PR) signaling pathway (AID 1346784; calls by dose curve; also: nearly all actives have a fitted effect of over 30% in size)
Chain of Progesterone receptor (Homo sapiens) (P06401 whole entry, looked up): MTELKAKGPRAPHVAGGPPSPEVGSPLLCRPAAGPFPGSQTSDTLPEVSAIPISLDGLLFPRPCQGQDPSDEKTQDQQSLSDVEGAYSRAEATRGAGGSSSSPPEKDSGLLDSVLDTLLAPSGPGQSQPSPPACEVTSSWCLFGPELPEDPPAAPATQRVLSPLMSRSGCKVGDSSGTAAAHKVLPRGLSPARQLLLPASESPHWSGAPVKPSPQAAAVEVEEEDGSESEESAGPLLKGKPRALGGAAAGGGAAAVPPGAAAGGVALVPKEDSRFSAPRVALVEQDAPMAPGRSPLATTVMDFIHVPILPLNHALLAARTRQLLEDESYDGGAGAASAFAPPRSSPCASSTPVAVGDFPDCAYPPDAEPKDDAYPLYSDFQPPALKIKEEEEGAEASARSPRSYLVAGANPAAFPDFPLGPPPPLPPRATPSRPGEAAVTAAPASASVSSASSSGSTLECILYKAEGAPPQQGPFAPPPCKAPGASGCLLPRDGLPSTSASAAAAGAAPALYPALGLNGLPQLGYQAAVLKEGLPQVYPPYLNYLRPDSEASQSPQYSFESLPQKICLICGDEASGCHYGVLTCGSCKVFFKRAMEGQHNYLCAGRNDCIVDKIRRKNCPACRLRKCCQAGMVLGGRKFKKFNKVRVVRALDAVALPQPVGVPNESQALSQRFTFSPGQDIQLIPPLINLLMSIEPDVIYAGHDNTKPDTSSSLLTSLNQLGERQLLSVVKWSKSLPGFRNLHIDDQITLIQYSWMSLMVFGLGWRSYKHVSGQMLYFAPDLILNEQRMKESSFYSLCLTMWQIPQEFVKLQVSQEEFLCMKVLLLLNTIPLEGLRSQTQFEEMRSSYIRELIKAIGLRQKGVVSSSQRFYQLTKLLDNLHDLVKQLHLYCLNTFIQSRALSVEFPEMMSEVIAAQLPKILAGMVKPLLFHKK
Outline: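 PR-UAS-bla HEK 293T cells carrying a UAS-driven beta-lactamase reporter were seeded in medium with 2% charcoal-stripped FBS, preincubated 6 hr at 37C, then exposed to compounds in DMSO for 16 hr; agonism was read by LiveBLAzer B/G FRET fluorescence.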

[11] = target: Progesterone receptor (Homo sapiens) (UniProt P06401); assay: qHTS assay to identify small molecule antagonists of the progesterone receptor (PR) signaling pathway (AID 1346795; active = well fitted inhibition curve with a large enough effect in the signal ratio in the repeat runs, not every such curve was filed as active; the % refers to the signal ratio)
Outline: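 PR-UAS-bla HEK293T cells carrying a UAS-driven beta-lactamase reporter were plated in medium with 2% charcoal-stripped FBS and rested 6 hr at 37C. Compounds were added with 1 nM R5020 (final) for 16 hr, then FRET substrate loaded 2 hr at room temperature.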

[12] = qHTS assay to identify small molecule antagonists of the progesterone receptor (PR) signaling pathway - cell viability counter screen (AID 1346798); also: series mostly up to about 92 µM; nearly all actives have a fitted effect of over 50% in size
Outline: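 PR-UAS-bla HEK293T cells in medium with 2% charcoal-stripped FBS were treated with compounds plus R5020 for 16 hr at 37C. Cell viability was then read by CellTiter-Glo luminescence after 30 min at room temperature in the same wells.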

[13] = qHTS assay to identify small molecule agonists of the progesterone receptor (PR) signaling pathway - cell viability counter screen (AID 1346799; calls by dose curve; also: nearly all actives have a fitted effect of over 45% in size)
Outline: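 PR-UAS-bla HEK293T cells, 3,000 per well in medium with 2% charcoal-stripped FBS, were preincubated 6 hr at 37C, then exposed to compounds for 16 hr; viability was read as CellTiter-Glo luminescence after 30 min at room temperature.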

[14] = qHTS assay to identify small molecule antagonists of the TGF-beta/Smad signaling pathway - cell viability counter screen (AID 1346824); also: nearly all actives have a fitted effect of over 50% in size
Outline: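 Cytotoxicity counter-screen run in the same wells as the beta-lactamase Smad reporter read: CellTiter-Glo luminescence after 30 min at room temperature. HEK 293T SBE-bla cells had 5 hr compound exposure at 37 C with TGF-beta1 (0.25 ng/mL stock).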

[15] = qHTS assay to identify small molecule agonists of the TGF-beta/Smad signaling pathway - cell viability counter screen (AID 1346829); also: top concentration of the series differs between compounds; nearly all actives have a fitted effect of over 45% in size
Outline: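 Here the cytotoxicity of library compounds is measured in SBE-bla HEK 293T cells treated for 5 hr, using CellTiter-Glo added to wells already read for the beta-lactamase reporter.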

[16] = qHTS assay to identify small molecule agonists of the TGF-beta/Smad signaling pathway (AID 1346859; active = well fitted activation curve with a large enough effect in the signal ratio in the repeat runs, not every such curve was filed as active; the % refers to the signal ratio; also: series mostly up to about 77 µM)
Outline: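 HEK 293T cells stably carrying a beta-lactamase reporter driven by the Smad binding element were seeded overnight, exposed to DMSO-dissolved compounds for 5 hr at 37 C, 5% CO2, then loaded with FRET substrate for 2 hr at room temperature.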

[17] = target: Thyrotropin-releasing hormone receptor (Homo sapiens) (UniProt P34981); assay: qHTS assay to identify small molecule antagonists of the thyrotropin-releasing hormone receptor (TRHR) signaling pathway (AID 1346877; active = well fitted inhibition curve with a large enough effect in the repeat runs, not every such curve was filed as active; also: series mostly up to about 51 µM)
Chain of Thyrotropin-releasing hormone receptor (Homo sapiens) (P34981 whole entry, looked up): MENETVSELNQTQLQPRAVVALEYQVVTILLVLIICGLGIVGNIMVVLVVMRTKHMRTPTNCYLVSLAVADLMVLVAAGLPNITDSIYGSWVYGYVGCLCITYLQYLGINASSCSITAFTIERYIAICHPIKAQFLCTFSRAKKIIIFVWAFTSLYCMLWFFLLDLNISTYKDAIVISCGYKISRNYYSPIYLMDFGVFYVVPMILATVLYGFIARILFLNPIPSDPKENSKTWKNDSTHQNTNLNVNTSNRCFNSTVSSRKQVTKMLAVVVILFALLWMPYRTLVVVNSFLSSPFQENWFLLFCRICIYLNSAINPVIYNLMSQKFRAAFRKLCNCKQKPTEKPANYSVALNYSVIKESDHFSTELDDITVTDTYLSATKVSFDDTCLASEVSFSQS
Outline: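 Human TRHR in HEK293 cells; inhibition of the intracellular calcium rise triggered by 1 nM TRH was followed by fluorescence over 3 min. Compounds were run at 15 concentrations, three replicates each.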

[18] = target: Estrogen receptor beta (Homo sapiens) (UniProt Q92731); assay: qHTS assay to identify small molecule agonists of the estrogen receptor beta (ER-beta) signaling pathway (AID 1259377; active = well fitted activation curve with a large enough effect in the signal ratio in the repeat runs, not every such curve was filed as active; the % refers to the signal ratio)
Chain of Estrogen receptor beta (Homo sapiens) (Q92731 whole entry, looked up): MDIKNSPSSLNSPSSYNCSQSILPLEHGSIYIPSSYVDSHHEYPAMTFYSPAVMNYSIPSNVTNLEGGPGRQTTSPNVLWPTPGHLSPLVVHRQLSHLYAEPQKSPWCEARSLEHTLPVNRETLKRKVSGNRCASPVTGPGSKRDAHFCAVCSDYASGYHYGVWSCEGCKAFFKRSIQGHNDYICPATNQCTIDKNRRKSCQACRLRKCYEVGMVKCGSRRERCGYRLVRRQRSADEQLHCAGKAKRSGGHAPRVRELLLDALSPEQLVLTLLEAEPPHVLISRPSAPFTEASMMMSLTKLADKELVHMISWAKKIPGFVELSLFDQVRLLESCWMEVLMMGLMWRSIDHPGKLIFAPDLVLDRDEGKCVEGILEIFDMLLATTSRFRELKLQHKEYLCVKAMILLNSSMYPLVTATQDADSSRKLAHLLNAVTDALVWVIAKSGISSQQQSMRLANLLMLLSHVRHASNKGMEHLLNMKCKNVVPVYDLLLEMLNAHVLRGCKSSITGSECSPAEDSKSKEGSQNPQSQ
Outline: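 ER-beta-UAS-bla HEK293T (GripTite) cells carrying a UAS-driven beta-lactamase reporter, in medium with 2% charcoal-stripped FBS, were exposed to compounds for 16 hr at 37C; LiveBLAzer B/G FRET substrate was then added and fluorescence read after 2 hours at room temperature.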

[19] = target: Estrogen receptor beta (Homo sapiens) (UniProt Q92731); assay: qHTS assay to identify small molecule antagonists of the estrogen receptor beta (ER-beta) signaling pathway (AID 1259378; active = well fitted inhibition curve with a large enough effect in the signal ratio in the repeat runs, not every such curve was filed as active; the % refers to the signal ratio)
Outline: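 Antagonist mode: compounds added to beta-lactamase reporter HEK293T ER-beta-UAS cells stimulated with E2 (1nM final), 16 hr at 37C. LiveBLAzer B/G FRET substrate, 2 hours room temperature, fluorescence read-out.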

| Structure (SMILES) | outcome [1] | Potency [2] | Potency [3] | Potency [4] | Potency [5] | Potency [6] | outcome [7] | outcome [8] | Potency [9] | Potency [10] | outcome [11] | Potency [12] | Potency [13] | outcome [14] | Potency [15] | outcome [16] | outcome [17] | outcome [18] | Potency [19] |
| --- | --- | --- | --- | --- | --- | --- | --- | --- | --- | --- | --- | --- | --- | --- | --- | --- | --- | --- | --- |
| CCCC(CCC)C(=O)O | inactive | inactive | inactive | inactive | inactive | inactive | inactive | inactive | inactive | inactive | inactive | inactive | inactive | inactive | inactive | inactive | inactive | – | – |
| Cc1cc(=O)[nH]c(=S)[nH]1 | inactive | inactive | inactive | inactive | inactive | inactive | inactive | inactive | inactive | inactive | – | inactive | inactive | inactive | – | – | inactive | – | – |
| Cc1cn([C@H]2C[C@H](N=[N+]=[N-])[C@@H](CO)O2)c(=O)[nH]c1=O | inactive | 17.7 µM (active) and inactive | inactive | inactive | inactive | inactive | – | – | inactive | inactive | inactive | inactive | inactive | inactive | – | – | – | – | – |
| COC(=O)[C@H](Cc1ccccc1)NC(=O)[C@@H](N)CC(=O)O (H-Asp-Phe-OMe) | inactive | inactive | inactive | inactive | inactive | inactive | inactive | inactive | inactive | inactive | inactive | – | inactive | inactive | – | – | inactive | – | – |
| CCOc1ccc(NC(=O)CC(C)O)cc1 (stereo not drawn) | inactive | inactive | inactive | inactive | inactive | – | inactive | inactive | inactive | inactive | – | inactive | inactive | inactive | – | inactive | inactive | – | – |
| O=C(O)CCCCC(=O)O | inactive | inactive | inactive | inactive | inactive | inactive | inactive | inactive | inactive | inactive | – | inactive | inactive | inactive | inactive | inactive | inactive | – | – |
| CCCCOC(=O)CC(CC(=O)OCCCC)(OC(C)=O)C(=O)OCCCC | inactive | inactive | inactive | inactive | inactive | – | – | – | inactive | inactive | – | inactive | inactive | inactive | inactive | inactive | inactive | inactive | inactive |
| O=C(C1CCCCC1)N1CC(=O)N2CCc3ccccc3C2C1 (stereo not drawn) | inactive | inactive | inactive | 43.2 µM (active) and inactive | inactive | – | – | – | inactive | inactive | – | inactive | inactive | inactive | – | – | inactive | – | – |
| O=C(c1ccccc1)C(O)c1ccccc1 (stereo not drawn) | inactive | inactive | inactive | inactive | inactive | – | inactive | inactive | inactive | inactive | – | – | inactive | inactive | inactive | – | inactive | inactive | inactive |
